Assay results: the supplement of paper PMC6897291

Experiments:
[1] = test system: U-2932; assay: growth inhibition by drug alone (1 - RLU/untreated control) (fraction); higher = stronger inhibition; conditions: 177Lu-lilotomab satetraxetan 0 ug/ml
Summary of the method: (§1)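 A radiolabelled anti-CD37 antibody conjugate (~600 MBq/mg) was applied for 18 h at 0.5 µg/ml to RIVA and 1 µg/ml to U-2932 cells, with untreated cells run alongside. All cells were washed and seeded at 3,000 cells/well onto library-printed plates at 10/100 nM (RIVA) or 10/1,000 nM (U-2932). Growth inhibition was based on RealTime-Glo luminescence compared with untreated no-drug wells. Daily reads began on day 3 after 1 h at 37°C, with each value being 1 − RLU/mean of the 48 such wells on that plate.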

[2] = test system: RIVA; assay: as above; conditions: 177Lu-lilotomab satetraxetan 0 ug/ml
Summary of the method: as §1

[3] = test system: U-2932; assay: growth inhibition by drug plus 177Lu-lilotomab satetraxetan (1 - RLU/untreated control) (fraction); higher = stronger inhibition; conditions: 177Lu-lilotomab satetraxetan 1 ug/ml
Summary of the method: as §1

[4] = test system: RIVA; assay: as above; conditions: 177Lu-lilotomab satetraxetan 0.5 ug/ml
Summary of the method: as §1

SMILES	growth inhibition by drug alone ([1]; 10 nM, time (day): 3)	growth inhibition by drug alone ([1]; 10 nM, time (day): 4)	growth inhibition by drug alone ([1]; 10 nM, time (day): 5)	growth inhibition by drug alone ([1]; 10 nM, time (day): 6)	growth inhibition by drug alone ([1]; 1000 nM, time (day): 3)	growth inhibition by drug alone ([1]; 1000 nM, time (day): 4)	growth inhibition by drug alone ([1]; 1000 nM, time (day): 5)	growth inhibition by drug alone ([1]; 1000 nM, time (day): 6)	growth inhibition by drug alone ([2]; 10 nM, time (day): 3)	growth inhibition by drug alone ([2]; 10 nM, time (day): 4)	growth inhibition by drug alone ([2]; 10 nM, time (day): 5)	growth inhibition by drug alone ([2]; 10 nM, time (day): 6)	growth inhibition by drug alone ([2]; 100 nM, time (day): 3)	growth inhibition by drug alone ([2]; 100 nM, time (day): 4)	growth inhibition by drug alone ([2]; 100 nM, time (day): 5)	growth inhibition by drug alone ([2]; 100 nM, time (day): 6)	growth inhibition by drug plus 177Lu-lilotomab satetraxetan ([3]; 10 nM, time (day): 3)	growth inhibition by drug plus 177Lu-lilotomab satetraxetan ([3]; 10 nM, time (day): 4)	growth inhibition by drug plus 177Lu-lilotomab satetraxetan ([3]; 10 nM, time (day): 5)	growth inhibition by drug plus 177Lu-lilotomab satetraxetan ([3]; 10 nM, time (day): 6)	growth inhibition by drug plus 177Lu-lilotomab satetraxetan ([3]; 1000 nM, time (day): 3)	growth inhibition by drug plus 177Lu-lilotomab satetraxetan ([3]; 1000 nM, time (day): 4)	growth inhibition by drug plus 177Lu-lilotomab satetraxetan ([3]; 1000 nM, time (day): 5)	growth inhibition by drug plus 177Lu-lilotomab satetraxetan ([3]; 1000 nM, time (day): 6)	growth inhibition by drug plus 177Lu-lilotomab satetraxetan ([4]; 10 nM, time (day): 3)	growth inhibition by drug plus 177Lu-lilotomab satetraxetan ([4]; 10 nM, time (day): 4)	growth inhibition by drug plus 177Lu-lilotomab satetraxetan ([4]; 10 nM, time (day): 5)	growth inhibition by drug plus 177Lu-lilotomab satetraxetan ([4]; 10 nM, time (day): 6)	growth inhibition by drug plus 177Lu-lilotomab satetraxetan ([4]; 100 nM, time (day): 3)	growth inhibition by drug plus 177Lu-lilotomab satetraxetan ([4]; 100 nM, time (day): 4)	growth inhibition by drug plus 177Lu-lilotomab satetraxetan ([4]; 100 nM, time (day): 5)	growth inhibition by drug plus 177Lu-lilotomab satetraxetan ([4]; 100 nM, time (day): 6)
Nc1nccc(-c2ccc3noc(-c4ccc(Cl)cc4)c3c2)n1 [PIM-1 Inhibitor 2]	0.154	0.0795	7.17e-05	-0.0865	0.121	0.133	0.0739	0.0111	0.115	0.126	0.0578	-0.0926	0.116	0.161	0.123	0.0468	0.0725	0.102	0.129	0.208	0.106	0.208	0.188	0.253	0.465	0.59	0.607	0.604	0.451	0.536	0.524	0.507
CC(C)OC(=O)C1=CN(C(=O)c2ccc(F)c(F)c2)CC(C)(C)c2c1[nH]c1ccccc21	0.0404	-0.0052	-0.0866	-0.191	-0.0177	-0.00403	-0.0481	-0.039	0.0268	0.00242	0.00693	-0.0298	-0.161	-0.106	-0.145	-0.234	0.0558	0.102	0.14	0.204	0.038	0.085	0.0862	0.162	0.587	0.594	0.614	0.598	0.546	0.595	0.608	0.597
